# Compound activity from PubChem BioAssay.
# Sampled rows, rich in hits. Any-hit rate of the full collection: about 21%.
# Shiga inhibitor = Shiga toxin inhibition; Vero cells, Shiga toxin protein synthesis inhibition reporter; inhibition, % at 38.7 µM; 290,000 tested, 9.2% active; AID 2315; in the data active = inhibition mostly above about 28%, no sharp cut-off; inactive = mostly below about 43%
# Pf growth 48h = inhibits P. falciparum growth in the first generation, 48 h; P. falciparum luciferase growth in erythrocytes, 48 h; Potency, µM (titrated, usually from 28.7 µM), actives largely listed as inhibitors; 310,000 tested, 5.9% active
#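 Luciferase-expressing parasites in RBCs, 2% Hct / 0.1% parasitemia final; RPMI 1640 + 0.5% Albumax; 37 C, 5% CO2, one generation; luminescence read-out, lower signal = inhibition.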
# Pf growth 96h = inhibits malaria parasite growth, 96 h | P. falciparum luciferase reporter growth, 96 h | Potency, µM (top dose mostly 28.7 µM), most hits filed as inhibitors | 320,000 tested, 6.9% active | AID 504834
#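 Two parasite generations (96 h, 37 C, 5% CO2) of compound exposure in infected erythrocytes (0.05% parasitemia, 2% hematocrit). Luciferase-reporter P. falciparum; decreased luminescence indicates inhibited growth, aimed at apicoplast-acting delayed death.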
# HCMV antiviral = blocks human cytomegalovirus replication. HFF cells, HCMV-luciferase reporter, 72 h; active compounds read low. activity change, negative = inhibition, % at 57.5 µM. 410,000 tested, 4.5% active; in the data active = activity change below about -60%; inconclusive = no clear call, values can overlap the other calls; inactive = above about -39%
#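 Cell-based, HFFs, 1000 cells/well, 16 h 37C; cpds in DMSO + HCMV-luc, MOI 1 PFU/cell; 72 h 37C; OneGlo luminescence after 5 min RT; norm. to buffer vs Salinomycin 10uM.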
# CHX counter = counter-screen for Shiga toxin inhibitors: cycloheximide protein synthesis inhibition | max response, % | 300,000 tested, 12% active | cell reporter, cycloheximide protein synthesis inhibition counterscreen; in the data active = max response mostly above about 13%, no sharp cut-off; inactive = mostly below about 14%; also: read at 38.3 µM for the half of the compounds with a filed dose
# HCV inh = HCV inhibition | Huh7.5.1 HCVcc-Cre infection, luciferase reporter, 44 h | Potency, µM (titrated, usually from 41.8 µM), most hits filed as inhibitors | 340,000 tested, 3.4% active
#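 Antiviral activity was scored by luciferase reporter output from cells infected with HCVcc-Cre (~0.5 moi) in presence of compound, 44 h infection period, cells seeded 1,000/well 4 h prior.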
# A number is an active result; – = inactive; ? = inconclusive; · = no result given; + = active, no number; [ ] = remark or other dose. Unless noted, calls follow the shape of the dose curve; as a rule, active = well fitted inhibition curve with a large enough effect; inconclusive = small, poorly fitted or top-dose-only effect, or another doubt; inactive = no such curve, though single readings can be large or run the other way.
SMILES,Shiga inhibitor,Pf growth 48h,Pf growth 96h,HCMV antiviral,CHX counter,HCV inh
O=C(Nc1ccc(S(=O)(=O)NCc2ccccc2)cc1)Nc1ccc2c(c1)OCO2,81,–,–,–,28,–
COc1cc(NC(=O)CSc2nc(-c3cccs3)cc(C(F)(F)F)n2)cc(OC)c1OC,·,·,·,–,·,·
O=c1c2oc3ccccc3c2[nH]c(=S)n1-c1ccccc1,–,–,–,–,–,–
Nc1ccc(Sc2cc(Cl)nc(N)n2)cc1,–,–,–,·,–,–
COc1cccc(CNc2ncc(C(=O)Nc3cc(OC)c(OC)c(OC)c3)c(C)n2)c1,–,10.4µM,?,–,–,?
COc1ccc(N2C(=O)CSC23C(=O)N(Cc2ccc(C)cc2)c2ccccc23)cc1Cl (stereo unspecified),·,·,·,–,·,·
CCCCC1(CC(=O)OC)C(=O)N(c2ccccc2)N(c2ccccc2)C1=O,–,?,–,?,–,–
COc1cc(CNc2ccc3[nH]c(=O)[nH]c3c2)ccc1OCc1ccc(Cl)cc1,45,–,–,?,29,?
Cc1ccc(/C=C/C(=O)N2CCCC(C)C2)cc1 (stereo unspecified),+,–,–,–,64,–
COc1ccc(C(=O)O/N=C2\CCS(=O)(=O)c3sccc32)cc1,–,–,–,–,–,–
COc1cccc(N2CCN(c3ncnc4c3c(-c3ccccc3)cn4-c3ccc(C)cc3)CC2)c1,·,·,·,-62.9,·,·
NC(=O)[C@@H]1CCCN1Cc1nc(-c2ccc(C(F)(F)F)cc2)no1,–,–,?,–,16,–
Cc1sc(NC(=O)/C=C/C(=O)O)c(C(N)=O)c1-c1ccc(C(C)(C)C)cc1,–,8.28µM,–,?,–,–
CCC(=O)N1CCC1(C)C(=O)NCc1ccccc1SC (stereo unspecified),·,·,·,–,·,·
N#Cc1nc(-c2ccco2)oc1NCc1ccco1,–,–,?,–,–,–
COc1ccc(NC(=O)CSc2nc3nc(C)c(Cc4ccc(C)cc4)c(C)n3n2)cc1OC,·,·,·,–,·,·
CS(=O)(=O)N(CC(=O)Nc1ccc2c(c1)OCO2)c1ccc(Cl)cc1,115.9,–,–,–,35.5,–
CCOC(=O)N1CCC(N2CC34C=CC(O3)C(C(=O)Nc3ccc(F)cc3)C4C2=O)CC1 (stereo unspecified),–,·,15µM,·,–,–
O=C1NC[C@H](CCCCN2C[C@H](Cc3ccccc3)N(CCc3ccc(O)cc3)C(=O)C2=O)N(CCc2ccc(O)cc2)C1=O,·,·,·,–,·,·
COc1ccc(/C=C2/Sc3ccc(C(=O)NCCN4CCCCCC4)cc3NC2=O)cc1,–,9.28µM,?,-112.0,–,?
O=C(Cc1ccc(-c2ccccc2)cc1)NNC(=S)NCc1ccco1,56.0,–,?,–,–,11.2µM
CCn1c(=O)c2sccc2n2c(CCCC(=O)N3CCN(c4ccccn4)CC3)nnc12,–,10µM,?,–,–,–
O=C(O/N=C1/CCCc2occc21)c1ccccc1,54,–,?,–,26,–
N/C(=N/OC(=O)c1ccccc1F)c1nonc1N,64,–,–,–,35,–
CCCn1c(CNC(=O)c2ccccc2)nc2ccccc21,–,–,2.9µM,–,–,·
SMILES,Shiga inhibitor,Pf growth 48h,Pf growth 96h,HCMV antiviral,CHX counter,HCV inh
CCC(C)(C)n1nnnc1C(C(C)C)N(Cc1cccnc1)Cc1ccco1 (stereo unspecified),–,?,–,?,–,–
C#CCOCCOCCOCCNc1nc(N2CCN(C(=O)CCCCCCCCCCNC(=O)[C@H](CCCN=C(N)N)n3cc(C[C@@H](C)CC)nn3)CC2)nc(N2CCN(C(=O)CCCCCCCCCCNC(=O)[C@@H]([C@H](C)CC)n3cc(CCCCCN)nn3)CC2)n1,·,3.3µM,8.3µM,·,·,?
O=c1ccc(S(=O)(=O)N2CCCC2)cn1Cc1ccc(Cl)cc1Cl,·,?,?,–,·,6.3µM
C[C@H](CO)N1C[C@H](C)[C@H](CN(C)C(=O)Nc2ccccc2F)OCc2cnnn2CCCC1=O,·,·,·,–,·,·
CCC(=O)c1cc2c(cc1NC(=O)C(C)C)OCCO2,–,–,2.3µM,–,–,6.3µM
CCOc1ccc(C2CC(=O)c3c([nH]c(C(=O)OC4CCCCCC4)c3C)C2)cc1 (stereo unspecified),·,·,·,–,·,·
CCOC(=O)c1c(-c2ccccc2)csc1NC(=O)c1cc(-c2ccc(C)c(F)c2)on1,·,·,·,–,·,·
COCCNC(=O)c1ccc(-n2c(SCc3ccncc3)nc3ccccc3c2=O)cc1,–,?,–,–,–,–
CCOC(=O)c1c(C)[nH]c(C)c1S(=O)(=O)NCc1cc(C)ccc1C,–,–,–,–,–,–
CCCCOc1ccc(OC(=O)Nc2cc(Cl)ccc2OC)cc1,–,?,–,–,–,–
C#CCOCCOCCOCCNc1nc(N2CCN(C(=O)C(Cc3cc4ccccc4[nH]3)n3cc(C(N)C(C)CC)nn3)CC2)nc(N2CCN(C(=O)C(Cc3cc4ccccc4[nH]3)n3cc(C(N)C(C)CC)nn3)CC2)n1 (stereo unspecified),–,?,4.15µM,·,–,–
Cc1ccc(CN2CCN(Cc3cc4ccccc4o3)CC2CCO)cc1 (stereo unspecified),–,–,–,–,–,–
N#C/C(=C\C1=C(N2CCOCC2)C(=C/c2cccc([N+](=O)[O-])c2)/CC1)C(=O)Nc1ccccc1F,–,?,9.3µM,–,–,–
